HT1080 IDH1KD tx – toxicity to HT-1080 IDH1 knockdown cells (counter line); HT-1080 IDH1 knockdown viability, ATP luminescence, 48 h; Potency, µM (series often up to 46.1 µM), usual class: cytotoxic; hit rate 2% among 360,000; AID 686971
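Viability of IDH1-knockdown HT-1080 fibrosarcoma cells was assessed by CellTiter-Glo after 48 h at 37 °C with titrated compound; concentration-effect curves were classified by fit quality and response size.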
HT1080-NT tox – kills 2HG-producing HT-1080-NT fibrosarcoma cells. Potency, µM (highest dose often 46.1 µM), usual class: cytotoxic. hit rate 1.6% among 360,000. HT-1080-NT fibrosarcoma viability, CellTiter-Glo ATP luminescence, 48 h. AID 686970;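 also: NT is the 2HG producing partner of a matched IDH1 knockdown line; nearly all actives have a fitted effect of over 55% in size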
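Viability of the 2HG-overproducing fibrosarcoma line after 48 hours of compound exposure at 37 degrees C was determined by luminescence with CellTiter-Glo, and concentration-effect curves were then fitted and categorized.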
KB-3-1 tox – KB-3-1 parental cell cytotoxicity | KB-3-1 viability, CellTiter-Glo ATP luminescence, 72 h | Potency, µM (titrated, usually from 46.1 µM), actives largely listed as cytotoxic | hit rate 1.4% among 400,000 | AID 1347075; also: nearly all actives have a fitted effect of over 60% in size
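Parental KB-3-1 viability, qHTS format: 72 h compound exposure, 37 °C; CellTiter-Glo; media-only wells and DMSO plates as controls; concentration-effect fits on corrected data.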
IL1B secr inh – inflammasome signaling inhibition, IL-1 beta readout | THP-1 LPS/ATP IL-1B secretion, AlphaLISA, 16 h; active compounds read low | activity change, % at 57.5 µM | hit rate 4.7% among 360,000; in the data active = activity change below about -50%; inconclusive = mostly about -30% to -49%
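THP-1 cells pretreated 1 hr with compounds (up to 57.5 uM final), then stimulated with LPS (250 ng/mL final) plus ATP (1.25 mM final); secreted IL-1B measured by AlphaLISA after 16 hr, decreased signal indicating inhibition.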
KB-V1 MDR tox – KB-V1 MDR subline cytotoxicity; Potency, µM (titrated, usually from 46.1 µM), hits mostly cytotoxic; hit rate 3.4% among 400,000; KB-V1 MDR cells viability, CellTiter-Glo, 72 h; AID 1347076; also: nearly all actives have a fitted effect of over 60% in size
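Following 72 h at 37 degrees C with compound, KB-V1 cell viability was read by CellTiter-Glo luminescence, medium being phenol-red-free DMEM plus 10% FBS; concentration-response parameters came from normalized, curve-fitted qHTS data.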
Large screens that a line does not name were inactive. Sampled rows, rich in hits. Any-hit rate of the full collection: about 8.8%. Unless noted, calls follow the shape of the dose curve; as a rule, active = well fitted curve in the direction sought with a large enough effect; inconclusive = small, poorly fitted or top-dose-only effect, or another doubt; inactive = no such curve, though single readings can be large; an effect the other way counts as inactive or inconclusive.

COc1ccc(NCc2cc3cc(OC)ccc3[nH]c2=O)cc1	KB-V1 MDR tox 18.4µM
N#Cc1c(N)nc(Sc2ccc(Cl)cc2)c(C#N)c1-c1ccccc1Cl	HT1080 IDH1KD tx inconclusive, HT1080-NT tox inconclusive, KB-3-1 tox 4.6µM, IL1B secr inh -96, KB-V1 MDR tox 23µM
COc1ccc(Cl)c(-c2cc(C(=O)Nc3ccc(C)c(NS(C)(=O)=O)c3)[nH]n2)c1	HT1080 IDH1KD tx inconclusive
CC(C)CC(COCc1ccc(C(F)(F)F)cc1)N1CCN(C(=O)c2ccc(C(F)(F)F)cc2)CCC1=O (stereo not given)	HT1080 IDH1KD tx inconclusive, HT1080-NT tox inconclusive, KB-3-1 tox inconclusive, IL1B secr inh -54, KB-V1 MDR tox inconclusive
O=C(C[C@@H]1C=C[C@H](NC(=O)Cc2ccccn2)[C@@H](CO)O1)NCCc1ccccc1	KB-3-1 tox inconclusive, IL1B secr inh -98
Cc1ccc2c(c1)c1c(n2CC(O)CN2CCC(C)CC2)CCCC1 (stereo not given)	IL1B secr inh -65
CN(C)c1ccc(/C=C/c2cc(Cl)nc3ccccc23)cc1	KB-3-1 tox inconclusive, KB-V1 MDR tox 13µM (no result: HT1080 IDH1KD tx, HT1080-NT tox, IL1B secr inh)
CC(C)C(=O)Nc1ccc(-c2nc3ccccc3c(=O)o2)cc1	none
CC(=O)c1ccccc1OCc1ccc(S(=O)(=O)Cc2ccccc2)cc1	KB-3-1 tox inconclusive, IL1B secr inh -60
CN(CC(O)COc1ccc2ccccc2c1)C1CCCCC1 (stereo not given)	HT1080 IDH1KD tx inconclusive, HT1080-NT tox inconclusive, IL1B secr inh -82.0
CC(=O)c1ccccc1OCCOc1ccccc1C(C)=O	none
N#CC1=C(N)OC2=C(CCc3ccccc32)C1c1ccccc1Cl (stereo not given)	HT1080 IDH1KD tx 4.61µM, HT1080-NT tox 7.31µM, KB-3-1 tox inconclusive, IL1B secr inh -73.0, KB-V1 MDR tox 4.61µM
Cc1cccc(C(=O)N[C@H](C(=O)Nc2ncc(C)s2)C(C)C)c1	KB-3-1 tox inconclusive, IL1B secr inh inconclusive, KB-V1 MDR tox 16.4µM
COc1ccc(CCNC(=O)c2cnc3sc(N4CCOCC4)nn3c2=O)cc1OC	none (no result: HT1080 IDH1KD tx, HT1080-NT tox, IL1B secr inh)
CCc1c(C)c2ccccc2[nH]c1=O	KB-3-1 tox 4.11µM, KB-V1 MDR tox 2.31µM (no result: HT1080 IDH1KD tx, HT1080-NT tox, IL1B secr inh)
O=C(Nc1ccc2c(c1)OCCO2)C(c1ccc(C(F)(F)F)cc1)n1c(=O)c(-c2cc3ccccc3[nH]2)nc2ccccc21 (stereo not given)	HT1080 IDH1KD tx 16.4µM, HT1080-NT tox inconclusive
COc1ccc(CNC(=O)C2(c3cccs3)CCOCC2)cc1	none (no result: HT1080 IDH1KD tx, HT1080-NT tox, IL1B secr inh)
O=C(NCCCCc1ccccc1)C1CC(c2ccc(C(F)(F)F)cc2)=NO1 (stereo not given)	none
COC(=O)c1ccsc1NC(=O)CN1CCN(Cc2ccc3c(c2)OCO3)CC1	KB-V1 MDR tox 16µM
CC(Oc1ccccc1)C(=O)Nc1nc(-c2ccncc2)cs1 (stereo not given)	none
COc1ccc(C(CCNCc2ccc(OC)c(OC)c2)c2ccc(F)cc2)cc1 (stereo not given)	none
CC(C)c1ccc(C2CC(=O)c3cnc(NC(=O)c4ccco4)nc3C2)cc1 (stereo not given)	none
Cc1cc2ccccn2c1C(=O)c1ccc([N+](=O)[O-])cc1[N+](=O)[O-]	none
CC(C)(C)NCCC(O)c1cc(C(F)(F)F)nc2c(C(F)(F)F)cccc12 (stereo not given)	HT1080 IDH1KD tx inconclusive, KB-3-1 tox inconclusive, IL1B secr inh -88, KB-V1 MDR tox 21µM
CC(C)(C)NC(=O)C(c1ccc(Cl)cc1)N(Cc1ccco1)C(=O)CCl (stereo not given)	IL1B secr inh inconclusive
CC(C)S(=O)(=O)NC(=O)C1(C)CCN1C(=O)Cc1ccccc1 (stereo not given)	none
O=C1N=C(N2CCCC2)CN1c1ccccc1	none
C/C(=N/NC(=O)c1cccs1)c1c(C)[nH]n(-c2nc3ccccc3s2)c1=O	HT1080 IDH1KD tx 2.6µM, HT1080-NT tox 2.3µM, KB-3-1 tox inconclusive
CCCCCCCOc1ccc(CC(=O)NO)cc1	none (no result: HT1080 IDH1KD tx, HT1080-NT tox, IL1B secr inh)
COC(=O)[C@H]1C[C@H](O)CN1S(=O)(=O)c1ccc(Br)cc1F	none
CCCCCCc1ccc(OC(=O)c2ccncc2)cc1	none
CC(=O)c1c(C)[nH]c(C(=O)OCC(=O)Nc2cc(S(=O)(=O)N3CCCC3)ccc2Cl)c1C	KB-3-1 tox inconclusive, KB-V1 MDR tox 13µM
COc1cc(/C=C2/C(=O)NN(c3cccc(C)c3)C2=O)cc([N+](=O)[O-])c1O	none
OC(CNCCc1ccc(C(F)(F)F)cc1)COC(c1ccccc1)c1ccccc1 (stereo not given)	HT1080 IDH1KD tx inconclusive, HT1080-NT tox inconclusive, KB-3-1 tox inconclusive, IL1B secr inh -68.6
CCCCNC(=NCc1cccc(C(F)(F)F)c1)Nc1ccccc1	HT1080 IDH1KD tx 23µM, HT1080-NT tox inconclusive, KB-3-1 tox inconclusive, IL1B secr inh -83, KB-V1 MDR tox 21µM
CC(C)(O)C#Cc1ccc(C(=O)Nc2ccc3c(c2)OCO3)s1	HT1080 IDH1KD tx 7.3µM, HT1080-NT tox inconclusive, IL1B secr inh -52
COCCN(C(=S)Nc1ccc(C)cc1C)C(C)c1ccco1 (stereo not given)	HT1080-NT tox inconclusive
COc1ccc(-c2noc(N(c3ccc(F)c(Cl)c3)c3nc(-c4ccc(OC)c(OC)c4)no3)n2)cc1OC	none (no result: HT1080 IDH1KD tx, HT1080-NT tox, IL1B secr inh)
CCCCC(=NCCc1c(C)[nH]c2ccc(OC)cc12)C1=C(O)CC(c2ccccc2)CC1=O (stereo not given)	HT1080 IDH1KD tx 2.3µM, HT1080-NT tox inconclusive, KB-3-1 tox 3.7µM, KB-V1 MDR tox 5.8µM
COc1ccc(Cl)cc1N(C)C(=O)CCc1nc(-c2ccc(C)cc2)no1	KB-V1 MDR tox inconclusive
COc1cccc2c1OCC(C(=O)OCc1cccnc1)=C2	IL1B secr inh -53
C=CC[C@H](CC(=O)N(CCO)Cc1ccccc1)C(=O)N[C@H](COC(=O)[C@@H](CC=C)CC(=O)OC(C)(C)C)Cc1c[nH]c2ccccc12	HT1080 IDH1KD tx inconclusive, HT1080-NT tox inconclusive, IL1B secr inh -65
CCc1ccccc1NC(=O)C1CCCN(c2nccc(C)n2)C1 (stereo not given)	none
CCCNC(=O)N1CCN(Cc2ccco2)CC1	none
c1ccc(Cn2c[n+](Cc3ccccc3)c3ccccc32)cc1	HT1080 IDH1KD tx inconclusive, HT1080-NT tox inconclusive, KB-3-1 tox 23µM
Cc1ccc(NC(=O)Cn2c(=O)n(Cc3ccc4c(c3)OCO4)c(=O)c3ccc(C(=O)NC4CCCCC4)cc32)cc1	none (no result: HT1080 IDH1KD tx, HT1080-NT tox, IL1B secr inh)
CCSc1nc2nccnc2c(=O)[nH]1	KB-V1 MDR tox inconclusive
COCCn1c(C)cc(O)c(C(c2ccccc2Cl)N2CCCCC2)c1=O (stereo not given)	none (no result: HT1080 IDH1KD tx, HT1080-NT tox, IL1B secr inh)
O=C(CSc1ncnc2[nH]ncc12)Nc1nc(-c2ccc(F)c(F)c2)cs1	IL1B secr inh -67.9, KB-V1 MDR tox inconclusive
CCOC(=O)C1=C[C@@H](C(C)C)N(S(=O)(=O)c2ccc(C)cc2)[C@H]1c1ccc(C(F)(F)F)cc1	KB-V1 MDR tox inconclusive
